# Experimental data from PubChem BioAssay AID651635 (National Center for Advancing Translational Sciences (NCATS), 2012).
# The whole screen tested about 400,000 compounds, of which about 1,900 (0.47%) were called active. Not shown: some 14% with an inconclusive outcome. This is one part of a sample in which actives are shown more often than they occur. Unmarked numbers belong to inactive results. The call rests on the fitted dose curve; in most records, active means well fitted cell-killing curve with a large enough effect; inconclusive means small, poorly fitted or top-dose-only effect, or effect the other way; inactive means no such curve, though single readings can be large or run the other way.
# Test: Viability Counterscreen for Primary qHTS for Inhibitors of ATXN expression; further: nearly all actives have a fitted effect of over 40% in size
# Conditions: S2 cells (HEK-293 line with an ATXN2-luciferase reporter) viability, CellTiter-Fluor protease fluorescence, 24 h; series mostly up to 56.7 µM; activity change, negative = cytotoxicity: at the top concentration
# Text: Spinocerebellar ataxia type 2 (SCA2) is a multisystem neurodegenerative disease caused by a dominantly-acting mutation leading to expansion of a polyQ domain in the ataxin-2 protein (ATXN2). SCA2 patients develop progressive ataxia and later lose function in other neuronal systems. Prominent parkinsonian signs develop in some patients. Similar to many neurodegenerative disorders, no symptomatic or disease-modifying treatments are known.
# The primary objective of the proposed research is to identify compounds inhibiting ATXN2 expression and to test them for efficacy in SCA2 mouse models. To this end, we have developed a cell-based assay paired with an in vivo mouse model using identical luciferase expression constructs. This approach takes advantage of an ATXN2-luciferase transgene, with the luciferase gene flanked by the upstream and downstream portions of the ATXN2 gene. This primary assay was tested against the NIH Molecular Libraries Small Molecule Repository (MLSMR).
# NIH Chemical Genomics Center [NCGC]
# NIH Molecular Libraries Probe Centers Network [MLPCN]
# Assay Submitter (PI): Daniel Scoles, University of Utah
# PROTOCOL TABLE (as described by Inglese J, Shamu CE and Guy RK. 2007)
# SEQUENCE No. (e.g., 1, 2, 3, etc.); […] (e.g., Cells, Incubation, Reagent, etc.); VALUE; DESCRIPTION.
# 1; Cells; 4 uL; white, solid bottom, 1536-well Greiner assay plate.
# 2; Incubation; 2 hr; 37 degree C in 5% humidified CO2.
# 3; Compounds; 23 nL; Kalypsis pintool (Wako USA) equipped with a 1536-well pin head.
# 4; Incubation; 24 hr; 37 degree C in 5% humidified CO2.
# 5; Reagent; 1 uL; Gly-Phe-7-Amino-4-trifluoromethylcoumarin.
# 6; Incubation; 30 min; 37 degree C in 5% humidified CO2.
# 7; Detection; Fluorescence; ViewLux plate reader (PerkinElmer).
# 8; Reagent; 3 uL; SteadyGlo luciferase solution (Promega).
# 9; Incubation; 5 min; room temperature.
# 10; Detection; Luminescence; ViewLux plate reader (PerkinElmer).
# NOTES (numbers refer to Sequence numbers above)
# 1. S2 cells expressing ATXN2-luciferase reporter were suspended in phenol-red free DMEM and dispensed in assay plates using a Multidrop Combi dispenser (Thermo Fisher Scientific).
# 2. Assay plates were incubated. Evaporation was prevented by covering assay plates with metal lids containing holes to allow gas diffusion.
# 3. […] Vehicle-only plates, with DMSO being pin-transferred to columns 5-48, were inserted uniformly at the beginning and the end of each library to monitor and record any shifts in assay performance.
# 5. 125 uM Gly-Phe-7-Amino-4-trifluoromethylcoumarin (MP Biomedicals) working concentration was used at a final concentration of 25 uM.
# 7. To assess cell viability; the assay plates were read using the ViewLux high-throughput CCD imager (PerkinElmer), wherein single end-point fluorescence measurement was acquired (excitation 405/10; emission 540/25 nm).
# 8. Detection reagent SteadyGlo Luciferase (Promega) was added to the assay plate.
# 10. Luminescence is then measured on the ViewLux imager equipped with a clear emission filter using a 2 sec exposure. All screening operations were performed on a fully integrated robotic system (Kalypsys) containing one RX-130 and two RX-90 anthropomorphic robotic arms (Staubli).
# Inglese J, Shamu CE and Guy RK, Reporting data from high throughput screening of small molecule libraries, Nature Chemical Biology, 2007, 3(8): 438-441. doi.org/10.1038/nchembio0807-438.
# Potency means the concentration at half of the fitted maximal effect.
SMILES,"activity change, negative = cytotoxicity [%]",Potency
C[C@H]1C[C@H]2[C@@H]3CCC4=CC(=O)C=C[C@]4(C)[C@@H]3C(=O)C[C@]2(C)[C@@]1(O)C(=O)CO,3.63,
NC(Cc1ccccc1)c1csc(Nc2cc(Oc3ccccc3)ncn2)n1 (stereo not given),,31.6 µM (active)
O=C(CSCc1ccccc1)Nc1ccccc1,25.7,
CCOc1ccc(NS(=O)(=O)c2ccc(N)cc2)nn1,17.5,
O=C(C(=O)N1CCOc2ccc(CN3CCN(Cc4ccccn4)CC3)cc2C1)c1ccccc1,-15,
O=C(CC1N=C2c3ccccc3N=C(SCc3cccc(Cl)c3)N2C1=O)NCc1ccc2c(c1)OCO2 (stereo not given),,31.6 µM (active)
COc1ccc(C2(Nc3cccc(F)c3)C(=O)c3ccccc3C2=O)cc1,-36.9,
Cc1nc2ccccc2nc(C)c1=NOCc1ccc(Cl)cc1Cl,-14.1,
O=C1NC(=O)C2C1C(c1ccc([N+](=O)[O-])cc1)=NN2Cc1ccccc1 (stereo not given),-21.7,
O=C1CC(c2ccccc2)=NN1c1ccc([N+](=O)[O-])cc1,,21.2 µM (active)
Cc1ccccc1-c1csc(C(O)c2cccc(Cl)c2)n1 (stereo not given),-18.9,
NC(=O)CSC1=Nc2ccccc2C2=NC(CCC(=O)NCc3ccc(F)cc3)C(=O)N12 (stereo not given),-12,
O=C(NCCc1ccccc1)c1cccc(NC(=O)c2ccccc2)c1,-24.5,
CCOC(=O)[C@H](CCc1ccccc1)N[C@@H](C)C(=O)N1CC2(C[C@H]1C(=O)O)SCCS2,6.64,
COC(=O)c1c(OCc2ccc(F)cc2)cc(=O)n2c1CCN(Cc1ccc3cccnc3c1)CC2,-11.1,
CN(C)CCNC(=O)c1cccc(-c2cnc3c(NC=O)cc(-c4cccc(C(F)(F)F)c4)cn23)c1,-0.0438,
CC(C)(C)C(=O)c1c(N)[nH]c(C(=O)c2ccccc2)c1-c1ccc(F)cc1,-33.1,
Cc1ccc(CNC(=O)CSC2=Nc3ccccc3C3=NC(C)C(=O)N23)cc1 (stereo not given),-14.2,
O=C(Nc1cccc2cccnc12)c1ccc2sc([C@H]3C[C@H](O)[C@@H](CO)O3)nc2c1,-42,
COc1ccc(CCNc2ncnc3sc(C(=O)N4CCCC4)c(C)c23)cc1OC,-4.95,
S=C(NCCCc1ccccc1)Nc1ccc(Br)cc1,-11.3,
O=C(NC(c1ccc(Cl)cc1)c1cnccn1)C1CCN(Cc2ccc(Cl)cc2)CC1 (stereo not given),-23.3,
C/C(=N\NC(=O)c1ccccc1F)c1ccccn1,,7.94 µM (active)

SMILES,"activity change, negative = cytotoxicity [%]",Potency
COc1ccccc1-c1nnc2n1N=C(c1ccc(OC(F)F)c(OCC3CC3)c1)CS2,-23.3,
Cc1cccc(N2CCN(c3ccc(NC(=O)/C=C\C(=O)O)cc3)CC2)c1,-26.1,
CC(C)NC(=O)N1Cc2cc(C(=O)NCC(F)(F)F)nc(-c3cccc(-c4cc5ccccc5o4)c3)c2[C@@H]1CCO,-37.5,
C=CC(=O)Nc1ccc(Nc2ccnc(Nc3ccc(N4CCN(C)CC4)cc3)n2)cc1,,14.1 µM (active)
COCC(=O)Nc1cc(C(=O)N2CCCC(c3ccccc3)CC2)c2c(c1)nc(-c1ccncc1)n2C (stereo not given),-7.58,
COc1ccc(Cl)cc1N(CC(=O)N/N=C/c1ccc(OCC(N)=O)cc1)S(C)(=O)=O,-14.9,
Cn1nc(-c2ccccc2)c2cc([N+](=O)[O-])ccc21,-7.69,
COc1ccc(C(NC(=O)C2CCN(CCCc3ccccc3)CC2)c2cccs2)cc1 (stereo not given),9.97,
CN1CCN(c2ccc(NC(=O)c3cc(Cl)c4c(c3)OCCO4)cc2)CC1,-8.04,
CC(C)C(=O)NC(C)c1nnc2n1CCN(Cc1cccc3ncccc13)CC2 (stereo not given),-8.05,
CCC1(C2CCN(C(=O)c3cccc(F)c3F)CC2)NC(=O)N(CCc2scnc2C)C1=O (stereo not given),-14.4,
COc1ccc(C[C@H](N)C(=O)N[C@@H]2[C@H](O)[C@H](n3cnc4c(N(C)C)ncnc43)O[C@@H]2CO)cc1,,2 µM (active)
COc1ccccc1C1CN(CCNC(=O)C2=CCCC2)Cc2ccccc2O1 (stereo not given),-8.91,
Cc1ccc(-c2ccc(C(=O)N3CCc4nnc(CNC(=O)c5ccccc5)n4CC3)cc2)cc1,-15.1,
CO[C@H]1[C@H](NC(=O)C(C)C)c2ccccc2C12CCN(Cc1cnc(N(C)C)s1)CC2,-6.13,
COc1ccc(C2=Nn3c(nnc3-c3ccccc3OC)SC2)cc1OC1CCCC1,,15.8 µM (active)
CCCCOc1ccc(CN2C(=O)C(=O)c3cc(Br)cc(C)c32)cc1OC,,25.1 µM (active)
CCOC(=O)c1c(-c2ccc(-c3ccccc3)cc2)csc1NC(=O)CCC(=O)O,-35.3,
C/C(=N\NC(=O)Cc1ccc(Cl)cc1)c1ccccn1,,5.62 µM (active)
CC1=Nn2c(nnc2-c2ccccc2)SC1,-25,
O=C(/C=C/c1ccc(Cl)cc1)Nc1ccc(Br)cn1,-29.4,
COc1ccc(CCNC(=O)c2ccc(-n3c(C)cc4c3CCCC4)cc2)cc1OC,-28.8,
